# The sample as a whole holds a higher share of the strongest signals than the screen did.
# B1: SialidaseA (Arthrobacter ureafaciens) (protein)
# chain: MRSNSTSAPSLVRRAATGVLTCAVSIGLLAGLGLPAQAAPTPPNSPTLPPGSFSETNLAADRTAANFFYRIPALTYLGNDVVLAAWDGRPGSAADAPNPNSIVQRRSTDGGKTWGPVQVIAAGHVADASGPRYGYSDPSYIYDAEANKVFAFFVYSKDQGFGGSQFGNDDADRNVISSAVIESSDAGVTWSQPRLITSVTKPGTSKTNPAAGDVRSNFASSGEGIQLKYGPHKGRLIQQYAGDVRQADGSNKIQAYSVYSDDHGVTWHKGANVGDRMDENKTVELSDGRVLLNSRDNANRGYRKVAVSTDGGATYGPVSQDTELPDPANNGAIARMFPNAAQGSADAKKLIFTNANSKTGRENVSARVSCDDGETWPGVRTIRSGFSAYSTVTRLADGKFGVLYEGNYTDNMPFATFDDAWLNYVCAPLAVPAVNIAPSATQEVPVTVTNQEATTLSGATATVYTPSGWSATTVPVPDVAPGASVTVTVALTAPADASGPRSLNAAFTTADGRVSQFTFTATTPVAPQVGLTITGSAPARDVAANPYQAGDVLGYTLNVKSTANVAANSVPLTGTFDSGFLPPAAPNCRYNNLAAGASYNCTTAKHTITAADMERGYFVPEATFSITSTTTPSLTKTVQFTGAAVALRDGLISADISGARTDVGRDLATRPYAAGELVPYAFTVKNTSPFVEQVVPTAGNFSPFLPAGAGNCRYLSLPAGQSYECATPRHAVTAEEVEQGFFVPDTTWEVSAAGQSTRTYRINGGEVDLLVRDAALSATVVAEWKDADGDRFASAGDPVTFTYTVGNAGNVALTGLEAPDAGISLPFLAPGDTATATREHVLTAADVAGGSLAASAFEATARNGSKEVTATAEGQPLELKVQPAQPSKEPELTVQDLEDQTPPFDLGTAFKYRTGQKVSLAGLEYGQWYYVYLNKTGYRLGWMFPTTGDTVEFILPPEVRNGRDDVVVLDKDGRRVSFDRLQVTPKGEKI
# Tests used:
# Assay in all cases: glycan array binding signal (z-score within array); higher = stronger binding
# Conditions in all cases: glycan notation: IUPAC condensed, linker removed
# [1] = molecular target: Fuc(a1-2)Gal(b1-3)GlcNAc6S
# Outline: (§1)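 Glycan array binding is given as a within-array Z-score, which can be read as non-binding when negative. The arrays, 3228 of them, came from the Consortium for Functional Glycomics database and were retained only where the protein sequence was available. Z-scores were averaged across arrays of the same protein sequence at different concentrations or buffers and across linkers.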
# [2] = molecular target: Fuc(a1-2)Gal(b1-4)GlcNAc(b1-3)Gal(b1-4)GlcNAc(b1-2)Man(a1-3)[Fuc(a1-2)Gal(b1-4)GlcNAc(b1-3)Gal(b1-4)GlcNAc(b1-2)Man(a1-6)]Man(b1-4)GlcNAc(b1-4)GlcNAc
# Outline: as §1
# [3] = molecular target: Fuc(a1-2)Gal(b1-4)[Fuc(a1-3)]GlcNAc(b1-2)[Fuc(a1-2)Gal(b1-4)[Fuc(a1-3)]GlcNAc(b1-4)]Man(a1-3)[Fuc(a1-2)Gal(b1-4)[Fuc(a1-3)]GlcNAc(b1-2)Man(a1-6)]Man(b1-4)GlcNAc(b1-4)GlcNAc
# Outline: as §1
# [4] = molecular target: Fuc(a1-2)[Gal(a1-3)]Gal(b1-3)GlcNAc
# Outline: as §1
# [5] = molecular target: Fuc(a1-2)[Gal(a1-3)]Gal(b1-4)GlcNAc(b1-2)Man
# Outline: as §1
# [6] = molecular target: Fuc(a1-2)[Gal(a1-3)]Gal(b1-4)GlcNAc(b1-6)GalNAc
# Outline: as §1
# [7] = molecular target: Fuc(a1-2)[GalNAc(a1-3)]Gal(b1-4)GlcNAc(b1-2)Man(a1-3)[Fuc(a1-2)[GalNAc(a1-3)]Gal(b1-4)GlcNAc(b1-2)Man(a1-6)]Man(b1-4)GlcNAc(b1-4)GlcNAc
# Outline: as §1
# [8] = molecular target: Fuc(a1-2)[GalNAc(a1-3)]Gal(b1-4)GlcNAc(b1-6)GalNAc
# Outline: as §1
# Gal(a1-3)Gal(b1-3)GlcNAc = molecular target: Gal(a1-3)Gal(b1-3)GlcNAc
# Outline: as §1
# [9] = molecular target: Gal(a1-3)Gal(b1-3)GlcNAc(b1-2)Man(a1-3)[Gal(a1-3)Gal(b1-3)GlcNAc(b1-2)Man(a1-6)]Man(b1-4)GlcNAc(b1-4)GlcNAc
# Outline: as §1
# [10] = molecular target: Gal(a1-4)Gal(b1-4)GlcNAc(b1-3)Gal(b1-4)Glc
# Outline: as §1
# Gal(b1-3)Gal(b1-4)GlcNAc = molecular target: Gal(b1-3)Gal(b1-4)GlcNAc
# Outline: as §1
# [11] = molecular target: Gal(b1-3)GlcNAc(a1-6)Gal(b1-4)GlcNAc
# Outline: as §1
# Gal(b1-3)GlcNAc6S = molecular target: Gal(b1-3)GlcNAc6S
# Outline: as §1
# [12] = molecular target: Gal(b1-3)[Neu5Ac(a2-6)]GlcNAc(b1-4)Gal(b1-4)Glc
# Outline: as §1
# [13] = molecular target: Gal(b1-4)GlcNAc(b1-2)[Gal(b1-4)GlcNAc(b1-6)]Man(a1-6)[Gal(b1-4)GlcNAc(b1-2)Man(a1-3)]Man(b1-4)GlcNAc(b1-4)GlcNAc
# Outline: as §1
# Gal(b1-4)GlcNAc6P = molecular target: Gal(b1-4)GlcNAc6P
# Outline: as §1
# [14] = molecular target: Gal3S(b1-3)[Fuc(a1-4)]GlcNAc
# Outline: as §1
# Gal6S(b1-4)Glc = molecular target: Gal6S(b1-4)Glc
# Outline: as §1
# [15] = molecular target: GalNAc(b1-3)Gal(a1-4)Gal(b1-4)GlcNAc(b1-3)Gal(b1-4)Glc
# Outline: as §1
# GalNAc(b1-3)GalNAc = molecular target: GalNAc(b1-3)GalNAc
# Outline: as §1
# GalNAc(b1-3)GlcNAc = molecular target: GalNAc(b1-3)GlcNAc
# Outline: as §1
# [16] = molecular target: Man(a1-2)Man(a1-3)[Man(a1-2)Man(a1-6)]Man(a1-6)[Man(a1-2)Man(a1-2)Man(a1-3)]Man(b1-4)GlcNAc(b1-4)GlcNAc
# Outline: as §1
# [17] = molecular target: Man(a1-3)[Man(a1-6)]Man(a1-6)[Man(a1-2)Man(a1-3)]Man(b1-4)GlcNAc(b1-4)GlcNAc
# Outline: as §1
binder,measurement,setting,value
B1,glycan array binding signal (z-score),[1],-0.849
same,glycan array binding signal (z-score),[2],1.3
same,glycan array binding signal (z-score),[3],0.318
same,glycan array binding signal (z-score),[4],-0.478
same,glycan array binding signal (z-score),[5],-0.252
same,glycan array binding signal (z-score),[6],-0.849
same,glycan array binding signal (z-score),[7],-0.021
same,glycan array binding signal (z-score),[8],-0.733
same,glycan array binding signal (z-score),Gal(a1-3)Gal(b1-3)GlcNAc,-0.563
same,glycan array binding signal (z-score),[9],0.062
same,glycan array binding signal (z-score),[10],-0.51
same,glycan array binding signal (z-score),Gal(b1-3)Gal(b1-4)GlcNAc,-0.643
same,glycan array binding signal (z-score),[11],-0.544
same,glycan array binding signal (z-score),Gal(b1-3)GlcNAc6S,-0.625
same,glycan array binding signal (z-score),[12],2.48
same,glycan array binding signal (z-score),[13],-0.46
same,glycan array binding signal (z-score),Gal(b1-4)GlcNAc6P,-0.685
same,glycan array binding signal (z-score),[14],-0.337
same,glycan array binding signal (z-score),Gal6S(b1-4)Glc,-0.719
same,glycan array binding signal (z-score),[15],-0.337
same,glycan array binding signal (z-score),GalNAc(b1-3)GalNAc,-0.689
same,glycan array binding signal (z-score),GalNAc(b1-3)GlcNAc,-0.637
same,glycan array binding signal (z-score),[16],-0.441
same,glycan array binding signal (z-score),[17],-0.172

# Reference: the supplement of paper PMC8728848
